Assay results: PubChem BioAssay (EPA / NIEHS)
Activity calls are given as the source filed them. The calls were made as follows: active = hit-call score of the fitted dose curve at least 0.9, where 1 is the maximum; inactive = score below 0.9.

Experiment: ATG_M_61_CIS: Attagene CIS-FACTORIAL HepG2 Assay for M61 Transcription Factor (Internal Marker) (AID 2282937)
Settings: HepG2 Attagene CIS-FACTORIAL M61 internal marker reporter; actives raise or lower the signal
Description: ATG_CIS is a cell-based, multiplexed-readout assay that uses HepG2, a human liver cell line, with measurements taken at 24 hours after chemical dosing in a 24-well plate.ATG_M_61_CIS is one of 52 assay component(s) measured or calculated from the ATG_CIS assay. It is designed to make measurements of mRNA induction, a form of inducible reporter, as detected with fluorescence intensity signals by Reverse transcription polymerase chain reaction (RT-PCR) and Capillary electrophoresis technology.Data from the assay component ATG_M_61_CIS was analyzed into 1 assay endpoint. This assay endpoint, ATG_M_61_CIS, was analyzed with bidirectional fitting relative to DMSO as the negative control and baseline of activity. Using a type of inducible reporter, measures of mRNA for gain or loss-of-signal activity can be used to understand the background control at the transcription factor-level as they relate to the gene . Furthermore, this assay endpoint can be referred to as a secondary readout, because this assay has produced multiple assay endpoints where this one serves a background control function. To generalize the intended target to other relatable targets, this assay endpoint is annotated to the background measurement intended target family, where the subfamily is internal marker.
Human liver HepG2 cells are transiently transfected with multiple reporter transcription units (MRTUs) in 6-well plates using FuGene 6 reagent (Roche; 3 ml FuGene/1 mg DNA). The MRTU constructs are regulated by a cis-regulating element (promoter). […] A major difference between the CIS and TRANS system is that in CIS activities of endogenous TFs are measured, whereas the TRANS assay evaluates changes in activities of exogenous, chimeric NR-Gal4 proteins. […] At the end of 24 hour incubation, total RNA was isolated using TriZol reagent (Invitrogen). The isolated RNA is then reverse-transcribed using oligo(dT) primer and Mo-MLV reverse transcriptase (Invitrogen) with DNAse I (Ambion) treatment for 30 min. The one-tenth of the produced cDNA was amplified by PCR using Taq DNA polymerase (Invitrogen) and two reporter sequence-specific primers. The PCR products were fluorescently labeled by primer extension with 6-arboxyfluorescein (6-FAM) 5'-labeled reporter sequence-specific primer (2 min at 95 C, 20 s at 68 C and 10 min at 72 C) and these products were digested with 5U of HpaI (New England Biolabs) for 2h at 37 C. The fragments were purified using Qiaquick PCR columns (Qiagen), analyzed on an ABI 3130xL genetic analyzer (Applied Biosystems) with peak positions identified by using a set of X-rhodamine (ROX)-labeled MapMarker1000 molecular weight standards (BioVentures). The raw capillary electrophoresis data was processed using Attagraph software (Attagene).

outcome, inactive:
CO[C@@H]1COCC[C@@H]1N[C@@H]1CC[C@@](C(=O)N2CCc3ncc(C(F)(F)F)cc3C2)(C(C)C)C1
CN(C)CCCN(C)CCCN(C)C
Cc1ccc(-c2cc(C(F)(F)F)nn2-c2ccc(S(N)(=O)=O)cc2)cc1
CCCCCCCC(=O)OC
CCc1cc(C2=C(C(=O)O)N(c3ccccc3C(F)(F)F)S(=O)(=O)c3ccccc32)cc2c1OCO2
CC(C)COC(=O)CCCCC(=O)OCC(C)C
COc1ccc(OC(F)(F)F)cc1CN[C@H]1CCCN[C@H]1c1ccccc1
Cn1cnc2c1c(=O)[nH]c(=O)n2C
CCC(C)N(C)C(=O)c1cc2ccccc2c(-c2ccccc2Cl)n1 (stereo not given)
Cc1cc(SC2=C(O)C[C@@](CCc3ccc(N)cc3)(C(C)C)OC2=O)c(C(C)(C)C)cc1CO
CCCCC(CC)COP(=O)(OCC(CC)CCCC)OCC(CC)CCCC (stereo not given)
Nc1nc(=S)c2[nH]cnc2[nH]1
N[C@@H](Cc1c[nH]c2ccccc12)C(=O)O
CCCCCCC(CCCCCCCCCCC(=O)OCC(COC(C)=O)OC(C)=O)OC(C)=O (stereo not given)
Cc1occc(=O)c1O
CN(C)C(=O)NC1(c2ccccc2)CCN(CCC[C@]2(c3ccc(Cl)c(Cl)c3)CCCN(C(=O)c3ccccc3)C2)CC1
CCCCc1nc2cccnc2n1Cc1ccc(-c2ccccc2-c2nnn[nH]2)cc1
Cc1cn([C@H]2C=C[C@@H](CO)O2)c(=O)[nH]c1=O
NC=O
CCCCC(CC)CO (stereo not given)
CCCCCCCCCCCCCCCCO
C=CCCCCCCCCCCCC
C#CC(O)C(CC)CCCC (stereo not given)
O=C(O)c1[nH]n(-c2ccc(S(=O)(=O)O)cc2)c(=O)c1N=Nc1ccc(S(=O)(=O)O)cc1
CC(=O)S[C@H](C(=O)N[C@H]1Cc2ccccc2[C@H]2CCC[C@@H](C(=O)O)N2C1=O)C(C)C
Cc1cc(Cc2ccc(N)c(C)c2)ccc1N
O=C1CCCCC1
CN(C)C(=O)NC1(c2ccccc2)CCN(CC[C@@]2(c3ccc(F)c(F)c3)CN(C(=O)c3ccccc3)CCO2)CC1
CSc1ccc(Oc2ccc(S(N)(=O)=O)cc2CN(C)C)cc1C
CC1(C)C(=O)NC(=O)N1CO
O=C(O)CN(CC(=O)O)CC(=O)O
CC(C)NCC(O)c1ccc(O)c(O)c1 (stereo not given)
CC1=C(C)S(=O)(=O)CCS1(=O)=O
C/C=C/c1ccc(OC)cc1
O=C1c2c(O)cccc2Cc2cccc(O)c21
CC(=O)[C@@]1(O)CC[C@H]2[C@@H]3CCC4=CC(=O)CC[C@]4(C)[C@H]3CC[C@@]21C
CC(=O)O[C@]1(C(C)=O)CC[C@H]2[C@@H]3C=C(Cl)C4=CC(=O)[C@@H]5C[C@@H]5[C@]4(C)[C@H]3CC[C@@]21C
CC(N)=O
CCCC[C@H]1CN(CC2CCOCC2)C(=O)OC12CCN(C1(C)CCN(C(=O)c3c(C)ncnc3C)CC1)CC2
CC(=O)OCC(COC(C)=O)OC(C)=O
